Paper PMC5540273 (PLoS ONE, 2017)

Key:
Settings in all cases: concentration: 1 μM, replicates: in singlicate; n = 1
AAK1 = system: AAK1
ABL1-nonphosphorylated = system: ABL1-nonphosphorylated
ABL1-phosphorylated = system: ABL1-phosphorylated
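Also: KINOMEscan kinase panel screen.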

SMILES | %Inh (AAK1) [%] | %Inh (ABL1-nonphosphorylated) [%] | %Inh (ABL1-phosphorylated) [%]
Cl.c1ccc(Cn2ncc3cc(Nc4ncnc5ccccc45)ccc32)cc1 [GW273749] | 30 | 38 | 17
Clc1cc(Nc2ncnc3cc[nH]c23)ccc1OCc1ccccn1 | 7 | 48 | 0
Nc1nc(-c2ccc3c(N)n[nH]c3c2)cc(N2CCCCC2)n1 [GSK2228768] | 53 | 0 | 0
O=C(c1ccc(-c2cc(-c3c[nH]nc3-c3ccccn3)ccn2)cc1)N1CCCC1 [GW792479] | 12 | 74 | 59
COC(=O)c1c(-c2ccccc2)c2cc(Cl)ccc2c(=O)n1Cc1ccc(S(C)(=O)=O)cc1 | 18 | 40 | 0
COC(=O)c1cccc(NC(=O)NCCNc2ccnc(Nc3ccc(F)cc3)n2)c1 [GSK1379883] | 3 | 0 | 0
Fc1cccc(COc2ccc(Nc3ncnc4nn5ccccc5c34)cc2Cl)c1 [GW689066] | 0 | 0 | 0
Cc1cc(N2CCC(NS(=O)(=O)c3ccc(F)cc3)CC2)nc(Nc2cccc(C#N)c2)n1.O=C(O)C(F)(F)F [GSK1653537] | 9 | 0 | 0
CCc1nc(-c2cccc(C)c2)c(-c2ccnc(NC(=O)c3ccccc3)c2)s1 | 2 | 24 | 0
Cn1ccc2ncnc(Oc3ccc(NC(=O)Nc4cccnc4)c(Cl)c3)c21 | 19 | 23 | 0
Cl.c1ccc(Cn2ccc3cc(Nc4ncnc5ccccc45)ccc32)cc1 [GW275568] | 17 | 0 | 30
C[C@H]1CC[C@@H](C(=O)Nc2ccccc2)CN1c1cc(-c2ccc3c(N)n[nH]c3c2)nc(N)n1 [GSK2283293] | 23 | 0 | 8
Nc1nc(-c2ccc3c(N)n[nH]c3c2)cc(N2CCC[C@@H](C(=O)Nc3ccccc3)C2)n1.O=C(O)C(F)(F)F.O=C(O)C(F)(F)F [GSK2288359] | 38 | 0 | 0
c1ccc(-c2ccc3c(-c4ccnc(Nc5ccc6c(c5)OCCO6)n4)cnn3n2)cc1 [GW818941] | 0 | 0 | 0
Fc1cccc(COc2ccc(Nc3ncnc4sc(-c5ccc[nH]5)cc34)cc2Cl)c1 [GW707818] | 0 | 0 | 0
CNc1nccc(-c2c(-c3ccc(F)cc3)ncn2CCCN2CCOCC2)n1 [SB-222516] | 0 | 23 | 0
CS(=O)(=O)CCNCc1ccc(-c2ccc3ncnc(Nc4ccc(OCc5ccccc5)c(Cl)c4)c3c2)o1.Cl [GW574783] | 13 | 0 | 0
COc1ccc(NC(=O)Nc2ccc(C)c(-c3ccc(C(=O)Nc4ccncc4)cc3)c2)cc1 [GSK1398475] | 2 | 0 | 2

SMILES | %Inh (AAK1) [%] | %Inh (ABL1-nonphosphorylated) [%] | %Inh (ABL1-phosphorylated) [%]
O=C(Nc1n[nH]c2nc(-c3ccco3)c(Br)cc12)c1ccc(CN2CCCC2)cc1.O=C(O)[C@H](O)[C@@H](O)C(=O)O [SB-742352] | 0 | 63 | 36
CSc1ccc(NC2=C(c3ccccc3Cl)C(=O)NC2=O)cc1 [SB-342411] | 24 | 0 | 0
COc1ccc(Nc2nccc(N3CCC(NC(=O)Nc4ccc5c(c4)OCO5)C3)n2)cc1 (stereo not drawn) [GSK1379745] | 3 | 0 | 0
Clc1cccc(-c2nc(Nc3ccncc3)c3ccccc3n2)c1 [GW873004] | 0 | 51 | 14
Cn1cc(-c2ccc3c(c2)CCN3C(=O)Cc2cccc(C(F)(F)F)c2)c2c(N)ncnc21 [GSK2606414] | 0 | 0 | 0
Cl.Cn1ccc(-c2cccc(Nc3ccnc4cc(-c5nccs5)ccc34)c2)n1 [GW525701] | 50 | 0 | 1
FC(F)(F)c1ccc(-c2nn3ncccc3c2-c2ccnc(Nc3cccc(C(F)(F)F)c3)n2)cc1 [GW828205] | 1 | 47 | 30
Cc1cccc(-c2nc(Nc3ccc4[nH]nnc4c3)c3ccccc3n2)n1 [GW867587] | 0 | 78 | 47
FC(F)(F)c1cc(Nc2nccc(-c3c(-c4ccc(Cl)cc4)nn4ncccc34)n2)ccc1Cl [GW829351] | 4 | 42 | 0
OCCOCCn1ccc2ncnc(Nc3ccc(Oc4cccc(Cl)c4)c(Cl)c3)c21 | 0 | 24 | 0
N#Cc1ccc(Oc2ccc(Nc3ncnc4cc[nH]c34)cc2Cl)cc1 | 14 | 51 | 6
Fc1cccc(COc2ccc(Nc3ncnc4cc[nH]c34)cc2Cl)c1 | 4 | 19 | 21
Cl.Cl.c1ccc(-c2cc3ccncc3cc2OC2CCNCC2)cc1 [GSK1122999] | 27 | 0 | 0
Fc1ccc(-c2ncn(CCCNCc3ccccc3)c2-c2ccncc2)cc1 | 16 | 25 | 15
Nc1nccc2scc(-c3ccc4c(c3)CCN4C(=O)Cc3cc(F)ccc3F)c12 [GSK2587663] | 0 | 0 | 0
Cc1ccc(C)c(NC(=O)NCCNc2ccnc(Nc3ccc(F)cc3)n2)c1 [GSK1379878] | 63 | 0 | 0
Cl.Fc1ccccc1COc1ccc(Nc2ncnc3ccc(-c4nnc(C(F)(F)F)o4)cc23)cc1Cl [GW424170] | 0 | 0 | 0
CC(C)(C)c1ccc(-n2cnc3c(N)ncnc32)cc1 [SKF-97263] | 1 | 0 | 0
